# Whole data set: some 110,000 compounds, median “z-score” near -0.1, cut for the highest 2% near 2. What follows is part of a selection rich in the highest values, with near analogues and random picks from the rest. Calls of active or inactive are those of the source.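 How the source made its calls: active means z-score in the third read window above 3 or below -3; inactive means the rest.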
# Target: Metabotropic glutamate receptor 8 (Rattus norvegicus) (UniProt P70579)
# Experiment: mGluR8 Gi/Go-coupled signaling modulation – cell-based, rat, thallium flux, HTS, primary screen (AID 488969)
# Details: HEK293 rat mGluR8, GIRK (G protein-gated inwardly rectifying potassium channel) thallium flux, FluoZin2; at 10 µM; stronger effect = higher value; submaximal glutamate (EC20) added with thallium
# Sequence of Metabotropic glutamate receptor 8 (Rattus norvegicus) (P70579 whole entry, looked up): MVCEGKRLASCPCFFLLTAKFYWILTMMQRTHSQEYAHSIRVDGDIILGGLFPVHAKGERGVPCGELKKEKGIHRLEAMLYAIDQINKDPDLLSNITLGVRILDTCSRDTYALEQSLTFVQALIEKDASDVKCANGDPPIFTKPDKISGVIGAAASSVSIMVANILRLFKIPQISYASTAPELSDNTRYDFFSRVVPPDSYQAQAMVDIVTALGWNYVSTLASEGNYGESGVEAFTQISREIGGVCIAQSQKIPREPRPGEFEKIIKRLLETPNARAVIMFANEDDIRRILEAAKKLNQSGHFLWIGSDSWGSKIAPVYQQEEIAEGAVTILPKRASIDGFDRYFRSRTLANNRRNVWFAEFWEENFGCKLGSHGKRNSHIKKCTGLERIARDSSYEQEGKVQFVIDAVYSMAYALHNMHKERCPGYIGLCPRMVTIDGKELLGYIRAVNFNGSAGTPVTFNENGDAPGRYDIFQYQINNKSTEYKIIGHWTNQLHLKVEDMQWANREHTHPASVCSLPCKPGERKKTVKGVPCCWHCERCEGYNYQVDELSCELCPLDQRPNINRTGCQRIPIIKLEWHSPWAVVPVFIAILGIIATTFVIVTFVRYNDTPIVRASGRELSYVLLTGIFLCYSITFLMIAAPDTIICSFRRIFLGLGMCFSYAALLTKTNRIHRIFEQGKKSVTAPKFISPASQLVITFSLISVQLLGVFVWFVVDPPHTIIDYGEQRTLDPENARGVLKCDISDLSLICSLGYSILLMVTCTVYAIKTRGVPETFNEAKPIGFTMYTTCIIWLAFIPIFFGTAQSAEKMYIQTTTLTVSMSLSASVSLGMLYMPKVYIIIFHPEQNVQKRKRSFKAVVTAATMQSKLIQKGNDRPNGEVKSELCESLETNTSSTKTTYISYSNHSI
row,Compound,z-score
1,Cn1c(=O)c(NC(=O)c2ccccc2)c2n(c1=S)CCCCC2,-0.181
2,CCn1c(SCC(=O)Nc2ccc(C(=O)OC)cc2)nc2cccnc21,-0.121
3,Cc1cc(C)[n+]2n1C(=O)C(c1ccccc1)=C2[O-],2.57
4,Cc1cc(-c2n[nH]c(=S)n2/N=C/c2cccs2)n[nH]1,-0.233
5,COc1cc(NC(=O)c2ccc(COc3ccccc3Br)o2)cc(OC)c1OC,-0.932
6,Cc1ccc(-c2cc(C(=O)N3CCN(C(=O)c4ccco4)CC3)no2)cc1,-0.304
7,O=C(CSc1nnc(NC(=O)C2CCC2)s1)Nc1ccc(N2CCOCC2)cc1,-0.322
8,CCOc1cc(/C=N\NC(=O)c2ccc(NC(=O)CC)cc2)ccc1OC(=O)c1ccccc1,-0.103
9,Cc1ccccc1C(=O)Nc1ccc2nc3n(c(=O)c2c1)CCC3,3.87 (active)
10,Cc1cccc(C)c1NC1=NC(=S)N(c2ccccc2)C12CCOC(C)(C)C2 (stereo unspecified),0.847
11,COc1ccc(NC(=O)c2ccco2)cc1NC(=O)c1ccc(Br)o1,-0.82
12,CCOc1cc(C(=O)OCC(=O)c2c(N)n(C)c(=O)n(C)c2=O)cc(OCC)c1OCC,-0.112
13,Cc1onc(-c2ccccc2)c1C(=O)Nc1nc2c(s1)CCCC2,0.165
14,CCCCc1nc(N2CCOCC2)c(C#N)c2c1COC(C)(C)C2,-0.434
15,O=C(Cn1cccc1)N1CCN(c2ccc(F)cc2)CC1,-0.241
16,CCOC(=O)/C(C(N)=NC(C)C)=C(\O)c1ccccc1,0.0345
17,COc1ccccc1/C=C/C=N\N1CCN(Cc2ccccc2Cl)CC1,5.52 (active)
18,Cc1ccc(C2CC(c3cccs3)n3nc(N)nc3N2)cc1 (stereo unspecified),0.263
19,C=CCN(c1ccc(C(=O)NCCc2ccccc2)cc1)S(C)(=O)=O,-0.00787
20,Cc1ccc(Nc2cc(C)nc(NCc3ccccc3)n2)cc1,-0.326
21,CCN(CC)CCn1c(SCC(=O)NCc2ccco2)nc2c(sc3ccccc32)c1=O,-0.759
22,CCN(CC(=O)c1c(N)n(C)c(=O)n(C)c1=O)c1cccc2ccccc12,2.55
23,CC1CCN(c2cc(N3CCOCC3)c(F)cc2[N+](=O)[O-])CC1,-0.674
24,CC(C)(C)CC(C)(C)NCC(O)COc1c(F)cc(Br)cc1F (stereo unspecified),3.25 (active)

row,Compound,z-score
1,O=C(c1ccc(N2CCN(CCO)CC2)nc1)N1CCOCC1,0.0375
2,COc1ccc(C(=O)N2CCC(C(=O)c3ccc(F)cc3)CC2)cc1,-1.67
3,Cc1cc(=O)n2cc(-c3ccccc3)nc2[nH]1,-0.318
4,CCCn1c(=S)[nH]c2cc(C(=O)N3CCN(c4ccccc4OC)CC3)ccc2c1=O,0.596
5,CCN(CCNC(=O)C1CCN(Cc2nc(-c3ccc(Cl)cc3)oc2C)CC1)c1ccccc1,1.3
6,N#C/C(=C\c1c(N(Cc2ccccc2)Cc2ccccc2)nc2ccccn2c1=O)C(N)=O,-1.96
7,CCC(CC)C1C(C#N)=C(N)Oc2n[nH]c(-c3ccccc3)c21 (stereo unspecified),-0.557
8,COc1ccc(/C=C2\CCn3c2nc2cc(C(=O)O)ccc2c3=O)cc1O,-0.197
9,Cc1cs/c(=N\N=C\c2ccccc2)n1Cc1ccco1,-0.431
10,O=S(=O)(c1ccc(Oc2ccc(Cl)cc2)c(S(=O)(=O)N2CCCCC2)c1)N1CCCCC1,-0.278
11,COC(=O)NNC(=O)c1ccc(C)cc1,0.0536
12,COc1ccc(NC(=O)c2cc(Cl)ccc2NC(=O)c2ccco2)c(OC)c1,0.354
13,CCSc1ncnc2sc3c(c12)CCC3,-0.0891
14,Cc1ccc2nc(SCC(=O)NC3CCCc4ccccc43)[nH]c2c1 (stereo unspecified),0.164
15,Cc1cncn1CCc1nc2c3ccccc3nc(=S)n2[nH]1,-0.535
16,COC(=O)N/N=C1\CCCc2ccccc21,-0.137
17,COc1ccccc1NC(=O)c1ccc(COc2ccc3c(c2)CCC3)cc1,-0.228
18,CNC(=O)N1CCN(C(=O)NC)CC1,-0.168
19,Cc1ccc(NC(=O)COc2cccnc2[N+](=O)[O-])cc1S(=O)(=O)N1CCCCC1,4.45 (active)
20,Cc1ccc(OCC(=O)Nc2oc(-c3ccccc3)c(-c3ccccc3)c2C#N)cc1,-0.212
21,O=C(OCC(=O)N1CCCCC1)c1cc(NS(=O)(=O)c2ccc(Cl)c([N+](=O)[O-])c2)ccc1O,-0.652
22,COc1cc(NS(=O)(=O)c2ccc(Br)s2)cc(OC)c1,0.398
23,O=C(Cc1cccs1)Nc1nnc(CCc2ccccc2)s1,0.238
24,O=C(NNC(=S)Nc1cccc(C(F)(F)F)c1)c1ccccc1Cl,0.86

row,Compound,z-score
1,N=C1S/C(=C\c2cn[nH]c2-c2ccc(F)cc2)C(=O)N1c1ccccc1F,0.348
2,Cc1ccc2occ(-c3nn[nH]n3)c(=O)c2c1,0.366
3,CC1CC(C)(C)Nc2ccc(OC(=O)c3ccco3)cc21 (stereo unspecified),2.2
4,COCCNC(=S)NNC(=O)c1ccco1,0.195
5,O=C(O)CSCC(=O)Nc1ccccc1,0.00603
6,CCOC(=O)c1c(-c2ccccc2)csc1NC(=O)CCN1C(=O)c2ccccc2C1=O,-0.51
7,Cc1cccc(N/N=C(\C(N)=O)C2=NC(C)(C)Cc3ccccc32)c1,-0.302
8,CCOC(=O)N1CCN(C(=O)CCCn2c(=S)[nH]c3ccccc3c2=O)CC1,-0.357
9,CNc1nc(SCc2ccccc2)nc(N2CCOCC2)n1,-0.587
10,COC(=O)C(CC(=O)c1ccc(Cl)cc1)c1ccc(C)cc1 (stereo unspecified),-0.155
11,Cc1cccc(OCC(=O)Nc2ccc(N3CCN(C(=O)c4ccccc4)CC3)cc2)c1,-0.0735
12,O=c1c2ccccc2c(C=NCc2ccccn2)c(O)n1-c1ccccc1,9.73 (active)
13,Cc1ccc(-c2cc(-c3ccccc3C)[nH]n2)c(O)c1,-0.115
14,CC(C)(C)c1ccc(CSc2nnc(-c3ccccn3)n2Cc2ccco2)cc1,-0.295
15,O=C(COC(=O)c1ccccc1NC(=O)c1ccccc1)c1ccc([N+](=O)[O-])cc1,-0.202
16,O=C(O)CCCSCC(=O)Nc1ccccc1,0.633
17,Cn1c(=O)cc(OCCCC(=O)Nc2ccccn2)c2ccccc21,-0.243
18,O=C(O)CN=C(NS(=O)(=O)c1ccccc1)c1ccccc1,4.61 (active)
19,S=C(NCc1ccccc1)NCc1cccc(CNC(=S)NCc2ccccc2)c1,2.84
20,C=CCC(NCc1ccccc1)c1ccco1 (stereo unspecified),2.42
21,COCCN(CCOC)C(=O)CCn1c(=O)oc2ccccc21,0.976
22,COC(=O)c1ccc(C)c(NC(=O)Cc2coc3cc(OC)ccc23)c1,0.022
23,COc1ccc(Nc2nc(N)nc(CSc3nnc(C)s3)n2)cc1,2.42
